KCNQ2 inh: KCNQ2 (rat) channel inhibition. B-score at 10 µM. 1.1% of 310,000 active. CHO-K1 KCNQ2, FluxOR thallium flux, 20 min; stronger effect = lower value. O88943;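 active means fluorescence ratio B-score at most minus 3 library SDs, with starting brightness B-score within 2 library SDs, cut at about -5.5 in these data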
Target sequence (O88943 whole entry, looked up): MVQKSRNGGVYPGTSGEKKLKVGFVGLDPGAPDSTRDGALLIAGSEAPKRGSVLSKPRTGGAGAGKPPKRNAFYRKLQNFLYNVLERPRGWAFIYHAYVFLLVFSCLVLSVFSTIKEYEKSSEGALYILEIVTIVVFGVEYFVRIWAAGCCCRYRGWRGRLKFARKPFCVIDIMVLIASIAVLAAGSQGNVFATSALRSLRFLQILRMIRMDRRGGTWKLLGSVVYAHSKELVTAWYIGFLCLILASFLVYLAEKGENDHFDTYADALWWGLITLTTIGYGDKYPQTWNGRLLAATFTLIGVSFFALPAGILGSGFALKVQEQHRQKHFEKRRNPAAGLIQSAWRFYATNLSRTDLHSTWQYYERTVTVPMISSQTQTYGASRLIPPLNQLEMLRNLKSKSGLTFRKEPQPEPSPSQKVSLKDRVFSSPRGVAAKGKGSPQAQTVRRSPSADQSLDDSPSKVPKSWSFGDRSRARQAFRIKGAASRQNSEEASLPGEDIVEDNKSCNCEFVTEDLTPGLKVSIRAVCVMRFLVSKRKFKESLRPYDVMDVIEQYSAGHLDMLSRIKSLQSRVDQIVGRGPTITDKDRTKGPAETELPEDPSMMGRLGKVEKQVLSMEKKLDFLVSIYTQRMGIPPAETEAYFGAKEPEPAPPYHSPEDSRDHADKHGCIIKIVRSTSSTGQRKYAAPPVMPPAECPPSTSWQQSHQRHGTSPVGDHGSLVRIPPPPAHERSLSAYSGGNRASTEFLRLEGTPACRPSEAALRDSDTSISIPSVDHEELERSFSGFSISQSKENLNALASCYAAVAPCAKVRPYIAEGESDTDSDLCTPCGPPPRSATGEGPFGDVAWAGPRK
KCNQ2 pot: enhances the rat KCNQ2 potassium channel. CHO-K1 KCNQ2, FluxOR thallium flux fluorescence; stronger effect = higher value. AID 2239. B-score at 10 µM. 0.54% of 310,000 active;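 active means fluorescence ratio B-score at least 3 SD of library B-scores, with initial fluorescence B-score within 3 of them, cut at about 5.3 in these data; same plate scores as AID 2156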;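 further: B-score of peak minus minimum over baseline fluorescence ratio after K+ and Tl+ stimulus; positive B-score means potentiation of KCNQ2 with more thallium influx and brighter signal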
Active calls of the source: *; i = inactive; . = no result given. This is a sample that favours compounds with a hit; in the whole collection about 1.6% have one here.

SMILES	KCNQ2 inh	KCNQ2 pot
Cc1ccc2ncc(S(=O)(=O)c3ccccc3)c(N3CCCCC3C)c2c1 (stereo unspecified)	-6.09*	-6.09
CC(NC(=O)/C=C/c1ccccc1[N+](=O)[O-])C1CC2CCC1C2 (stereo unspecified)	-6.23*	-6.23
Cc1cccc(Oc2c(C=O)c3ccccc3n2C)c1	-6.54*	-6.54
COc1cc2c(cc1OC)C(C)N(C(=O)c1cccs1)CC2 (stereo unspecified)	i	.
Cc1occc1-c1nnc(SCC(=O)Nc2nc3ccccc3s2)o1	i	0.15
CC(C)(C)NC(=O)CSc1nnc(-c2ccncc2)n1Cc1ccccc1	i	1.77
CCOC(=O)N1CCC(NC(=O)c2cc(C(=O)Nc3ccc(S(=O)(=O)N4CCCCC4)cc3)ccc2CO)CC1	i	0.04
C[C@@H](C(=O)NCc1ccccn1)[C@H]1C[C@]1(C)[C@H](NC(=O)OCc1ccccc1)c1ccccc1	-6.68*	-6.68
COc1ccc(CCNC(=O)CCSc2nc(-c3ccco3)cc(C(F)(F)F)n2)cc1OC	i	.
CCCN(CC(=O)Nc1ccccc1OC)C(=O)CCNC(=O)c1ccccc1OC	i	.
CCCCC(=O)NS(=O)(=O)c1ccc(NS(C)(=O)=O)cc1	i	0.56
CCCN1CC(=O)N2Cc3[nH]c4ccccc4c3C[C@H]2C1=O	i	.
COCCNC(=O)c1cc(S(=O)(=O)N2CCOCC2)ccc1SCc1cccc(OC)c1OC	i	0.03
O=c1c2ccccc2c(C=NCCCN2CCOCC2)c(O)n1Cc1ccc2c(c1)OCO2	i	0.1
CN(C)c1nc(SCC(=O)Nc2ccc(Cl)c(Cl)c2)nc(N2CCOCC2)n1	i	1.51
CC1=CC(=C(C#N)c2nc3ccccc3s2)C=C(C)N1CC1CCCO1 (stereo unspecified)	i	0.35
COc1ccc(-c2n(Cc3ccccc3)c3ccccc3[n+]2Cc2ccccc2)cc1	-6.04*	-6.04
Cc1ccc(S(=O)(=O)N(CC(=O)Nc2ccccc2-c2ccccc2)c2ccc(C)cc2C)cc1	-6.05*	-6.05
CC(C)Sc1nc(N2CCOCC2)c2c(c1C#N)CC(C)(C)SC2	-6.21*	-6.21
CC(C)(C)C(=O)CN1C(=O)NC2(CCCc3ccccc32)C1=O (stereo unspecified)	i	.
O=C(CC12CC3CC(CC(C3)C1)C2)N/N=C/c1ccc([N+](=O)[O-])o1	i	16.1*
Cc1cnn(C(=O)c2cc(-c3ccccn3)nc3ccc(Cl)cc23)c1	i	.
COc1ccc(-c2cc(C(=O)N3CCC3)c3ccccc3n2)cc1OC	i	1.16
COC(=O)/C=C1/S/C(=N/N=C/c2ccc(N(C)C)cc2)NC1=O	i	1.21
CCCCNc1c(-c2ccc(SC3CCCCC3)cc2)nc2ccccn12	i	.
SMILES	KCNQ2 inh	KCNQ2 pot
COc1ccccc1OCC(=O)N/N=C1\CCCCc2ccccc21	-7.07*	-7.07
CCOC(=O)c1c(NC(=S)Nc2ccc(C)cc2)sc2c1CCC2	i	0.01
O=C(COc1ccc(Br)cc1)N1CCc2ccccc2C1	-6.52*	-6.52
CC(=O)c1cccc(OCc2cc(C(=O)NCc3nc(C)c(C)s3)no2)c1	i	.
COc1ccc(-c2csc(NCCc3nc4cc(C(=O)NCCCO)ccc4n3Cc3ccc(C)cc3)n2)cc1	i	.
COc1ccc2c(c1)CCCN2C(N)=O	i	.
CN1CCN(c2ccc(Cl)cc2NC(=O)/C=C/c2cccc(F)c2)CC1	-6.54*	-6.54
CCOc1c(C)cnc2c1c(=O)n(Cc1ccccc1Cl)c(=O)n2C	i	.
O=C(CN1C(=O)NC2(CCOc3ccccc32)C1=O)NCC(F)(F)F (stereo unspecified)	i	.
CCC(C)N1CC(=O)N2C(c3ccc(OC)cc3OC)c3[nH]c4ccccc4c3C[C@H]2C1=O (stereo partly specified)	i	.
O=C(NC(=S)N1CCOCC1)c1cc2ccccc2o1	i	.
COc1cc2ccccc2cc1C(=O)OCC(=O)N(CC(C)C)c1c(N)n(Cc2ccccc2)c(=O)[nH]c1=O	i	.
O=C(Cn1nnc2ccccc2c1=O)N[C@@H](Cc1ccccc1)C(=O)O	i	.
Cc1ccc(-n2cc(CNCCc3cscn3)c(-c3ccc(F)cc3)n2)cc1	-6.78*	-6.78
O=C(Nc1ccc(C(=O)NCCCN2CCN(c3ccccc3)CC2)cc1)C1=CSCCO1	i	0.05
O=C(N1CCN(c2ccccc2)CC1)C12CC3CC(CC(C3)C1)C2	i	.
CC(OC(=O)c1cc(=O)[nH]c2ccccc12)c1ccccc1 (stereo unspecified)	i	0.02
O=C(/C=C/c1cccs1)c1cc(Br)ccc1OC(=O)N1CCOCC1	-6.81*	-6.81
O=C(c1cc(-c2ccccc2)nc2ccccc12)N1CCOCC1	i	.
CC1CCCCC1NC(=O)C(Cc1ccccc1)NS(=O)(=O)c1cccs1 (stereo unspecified)	i	.
CC(=O)Oc1c(-c2ccco2)oc2ccccc2c1=O	i	5.91*
C=C(C)CSC1=C(C#N)C(c2ccccc2)CC(=O)N1 (stereo unspecified)	i	.
O=C(Nc1ccccc1N1CCCCC1)C1CCN(S(=O)(=O)c2cccc(C(F)(F)F)c2)CC1	-6.88*	-6.88
Cc1ccc(O)c(C(=O)c2cc(C(=O)NCCc3ccccc3)c(=O)n(CCc3ccccc3)c2)c1	-7.09*	-7.09
O=C1NC2(Nc3ccccc31)C(=O)Nc1ccc(Br)cc12 (stereo unspecified)	-6.24*	-6.24
SMILES	KCNQ2 inh	KCNQ2 pot
C=CCOc1ccc(C=Nc2ccc(C)c(Cl)c2)c(O)c1	i	2.21
Cc1cc(C(=O)CSc2nc3ccccc3[nH]2)c(C)n1CC1CCCO1 (stereo unspecified)	-5.58*	-5.58
CCC1(CC)C(=O)C(C)(C)C(=O)OC1c1cccs1 (stereo unspecified)	i	.
CCCCn1c(-c2cccs2)nc2oc3ccccc3c(=O)c2c1=O	i	0.86
COc1ccccc1C(=O)NNC(=S)NC(=O)c1cccs1	i	.
O=C(C[n+]1cc(Br)cc2ccccc21)c1ccc(Cl)cc1	-7.54*	-7.54
CSCC[C@H](NC(=O)CC(C)(C)C)c1nc2ccccc2[nH]1	i	.
CCOC(=O)CSc1nnc(Cc2ccccc2)n1-c1cccc(Cl)c1	i	.
C1CNCCNCCCNCCNC1	i	.
COc1ccc(C(=O)NNC(=O)C(=O)Nc2ccc(C)c(Cl)c2)cc1	i	3.56
CCCN(/C=N/c1sc2c(c1C#N)CCCCC2)CCC	-7.91*	-7.91
COCCNC(=O)CSc1nnc(NC(=O)C2CC(=O)N(c3ccccc3OC)C2)s1 (stereo unspecified)	i	0.81
CCOC(=O)C1=C(C)NC(=NC)SC1c1ccccc1 (stereo unspecified)	i	.
O=c1c2cnn(-c3ccccc3)c2nc(-c2cccs2)n1-c1cccc(Cl)c1	-7.55*	-7.55
CCOC(=O)c1cnn(-c2nc(OCC)cc(OCC)n2)c1C	i	.
Cc1ccc(S(=O)(=O)N2CCCOC2CNC(=O)C(=O)NCc2ccncc2)cc1 (stereo unspecified)	i	0.7
O=S(NCc1ccco1)C12CC3CC(CC(C3)C1)C2 (stereo unspecified)	i	.
CCC(=O)N1N=C(c2ccc(Cl)cc2)CC1c1ccco1 (stereo unspecified)	i	.
Cc1c(CCC(=O)NCCCn2ccnc2)c(=O)oc2cc3oc4c(c3cc12)CCCC4	i	.

High-throughput results from PubChem BioAssay.
